Most compounds without a hit are left out; they make up all but 4.1% or so of the library.
Rv3671c inh = inhibits the M. tuberculosis serine protease Rv3671c. P9WHR9. inhibition, % at 5.96 µM. hit rate 0.048% among 320,000. AID 2606; in the data active = inhibition above about 38%;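 note: extracellular domain of Rv3671c used as enzyme; 0% = enzyme with DMSO and 100% = no enzyme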
GDH-TPI counter-1 = GDH-TPI coupled enzyme inhibition counter-screen | GDH-TPI coupled enzyme counterscreen, NADH absorbance | inhibition, % at 4.8 µM | hit rate 1.2% among 360,000 | AID 588335; in the data active = inhibition above about 30%;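 note: 0% = DMSO wells and 100% = wells lacking the enzyme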
Vc quorum ag = quorum light induction in luxS cqsA deficient V. cholerae; V. cholerae BH1578 lux reporter, luminescence, 6 h; activation, % at 18.7 µM; hit rate 0.16% among 350,000; in the data active = activation mostly above about 9.7%, no sharp cut-off
Mtb FBA inh = inhibitors of M. tuberculosis fructose-bisphosphate aldolase | purified M. tuberculosis FBA, fluorescence read-out | hit rate 2.3% among 360,000 | inhibition, % at 1 µM;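 note: 0% = vehicle and 100% = reference inhibitor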
UGM FP inh = inhibitors of M. tuberculosis UDP-galactopyranose mutase; AID 504406; purified UGM, fluorescence polarization probe displacement; P9WIQ1; inhibition, % at 10 µM; hit rate 0.06% among 320,000; in the data active = inhibition above about 10%, passing the limit was not always enough
RecA splice inh = blocks M. tuberculosis RecA intein splicing. inhibition, % (concentration not given with the values). hit rate 0.75% among 290,000. cell-free RecA intein splicing, fluorescence. P9WHJ3. AID 2221; in the data active = inhibition above about 30%;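 note: 0% = vehicle wells and 100% = reference inhibitor control wells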
Target sequence (P9WHJ3 whole entry, looked up, canonical isoform): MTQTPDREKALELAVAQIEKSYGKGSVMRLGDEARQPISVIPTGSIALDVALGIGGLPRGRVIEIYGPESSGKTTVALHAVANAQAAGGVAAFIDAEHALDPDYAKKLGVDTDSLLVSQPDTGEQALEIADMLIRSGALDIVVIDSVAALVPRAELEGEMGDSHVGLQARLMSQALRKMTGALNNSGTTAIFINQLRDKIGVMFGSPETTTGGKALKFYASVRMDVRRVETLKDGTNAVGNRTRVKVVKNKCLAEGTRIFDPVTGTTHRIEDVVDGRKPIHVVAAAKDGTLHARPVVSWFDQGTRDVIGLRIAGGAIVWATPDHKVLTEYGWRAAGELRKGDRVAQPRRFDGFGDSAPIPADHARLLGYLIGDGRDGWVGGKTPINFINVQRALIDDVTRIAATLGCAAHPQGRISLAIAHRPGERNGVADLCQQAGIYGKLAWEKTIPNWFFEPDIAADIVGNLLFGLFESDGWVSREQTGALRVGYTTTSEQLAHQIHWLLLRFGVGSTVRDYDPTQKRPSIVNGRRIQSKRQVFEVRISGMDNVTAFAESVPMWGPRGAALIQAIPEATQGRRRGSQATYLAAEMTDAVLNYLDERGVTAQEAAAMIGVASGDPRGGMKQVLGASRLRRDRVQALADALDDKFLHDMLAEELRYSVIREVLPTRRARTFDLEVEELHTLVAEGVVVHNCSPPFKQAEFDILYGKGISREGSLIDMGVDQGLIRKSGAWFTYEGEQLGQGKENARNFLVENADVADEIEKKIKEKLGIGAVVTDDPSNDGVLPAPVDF
Mtb FBA confirm = confirmation of M. tuberculosis fructose-bisphosphate aldolase inhibitors. inhibition, % at 1 µM. shares compounds with Mtb FBA inh. hit rate 78% among 5,600. purified M. tuberculosis FBA, fluorescence read-out;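 note: 0% = vehicle wells and 100% = reference inhibitor wells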
GDH-TPI counter-2 = GDH-TPI inhibition counter-screen for FBA inhibitors; shares compounds with Mtb FBA inh; inhibition, % at 1 µM; AID 652141; hit rate 81% among 5,600; GDH-TPI coupled enzyme counterscreen, fluorescence; in the data active = inhibition above about 10%
* = called active by the depositor; i = inactive; nt = no result shown; + = active, no number. Cut-off read from the data, not from the text of the source, unless noted: active = inhibition above about 27%; inactive = the rest.

SMILES	Rv3671c inh	GDH-TPI counter-1	Vc quorum ag	Mtb FBA inh	UGM FP inh	RecA splice inh	Mtb FBA confirm	GDH-TPI counter-2
CCOC(=O)N1CCN(C(=O)COc2ccc3c(c2)C(=O)CC2(CCN(C(C)=O)CC2)O3)CC1	1.2	9.6	-0.2	63.4*	2.6	-17.4	138.8*	120.5*
CCOc1nc(-c2ccccc2)ccc1-c1noc(COc2ccccc2)n1	-11.2	2.8	-1.0	3.2	1.4	5.9	nt	nt
CC1CCN(S(=O)(=O)N2CCC(C(=O)NCc3ccc(F)cc3Cl)CC2)CC1	nt	12.4	i	-2.4	nt	nt	nt	nt
COc1ccc(-c2ccc(S(=O)(=O)N3CCOCC3)cc2)cc1	-8.0	-7.8	-0.6	44.5*	-0.4	-0.3	74.8*	48.1*
COc1ccc(-c2cc(C(=O)NCC3CCCO3)c3cc(C)ccc3n2)cc1 (stereo unspecified)	2.1	11.8	-1.0	76.3*	0.8	9.1	106.8*	72.3*
CCC(C)NC(=O)c1cc2c(=O)n3cccc(C)c3nc2s1 (stereo unspecified)	4.1	8.0	i	103.9*	-0.3	-43.7	170.8*	147.4*
Cc1ccc(NC(=O)c2cc3ccccc3oc2=N)cc1	-4.6	2.6	i	-1.8	-2.9	0.2	nt	nt
N#C/C(=C\c1c(Oc2ccc(Cl)cc2)nc2ccccn2c1=O)C(=O)NC1CCS(=O)(=O)C1 (stereo unspecified)	-0.9	7.7	i	86.2*	-0.9	-90.1	+	181.7*
COc1ccc(-c2nc3ccc(C)cn3c2Cc2ccc(C)cc2)cc1OC	nt	nt	nt	26.9	nt	nt	nt	nt
CCN1CCSc2ccc(C(=O)NCc3cccc(Br)c3)cc21	8.1	6.2	-0.3	40.1*	0.9	-14.8	106.9*	82.3*
CCNC(=S)N/N=C/c1cn(Cc2ccc(F)cc2)c2ccccc12	10.0	22.1	-0.2	-1.4	0.4	-1.3	nt	nt
CC(=O)OC[C@]12CC[C@H]3[C@@](C)(CC[C@H]4C(C)(C)CCC[C@]34C)[C@@H]1C[C@H](C1=CC(=O)O[C@@H]1OC(C)=O)O2	-9.6	nt	nt	nt	2.6	nt	nt	nt
COc1ccc(NC(=O)C(=O)NNC(=O)c2cccs2)cc1	5.9	20.0	i	2.2	-0.8	-0.7	nt	nt
Cc1ccc(C)c(CNS(=O)(=O)c2c(C(=O)N3CCCC3)c(C)n(C)c2C)c1	3.7	8.6	i	1.1	-1.7	0.1	nt	nt
COc1ccc2cc3cc(C(=O)NC4CC4)sc3nc2c1	0.1	23.5	-0.2	101.8*	1.1	0.4	129.5*	117.1*
COCc1cc(=O)n2[nH]c(-c3ccc(C)cc3)cc2n1	12.2	2.8	i	35.0*	1.2	0.5	152.4*	107.6*
NC(=O)c1ccccc1N	-25.8	6.2	-0.5	86.5*	-1.0	1.3	77.8*	54.2*
Cc1ccc(C2CC(c3ccccc3)=NN2C(=O)CSc2nnc(-c3ccc(Cl)cc3)o2)o1 (stereo unspecified)	-1.1	5.0	-0.6	-0.2	-2.7	1.0	nt	nt
NC(=O)c1cc(S(=O)(=O)NCCc2ccc(Cl)cc2)cs1	13.8	-2.5	-2.1	-0.6	-3.3	0.2	nt	nt
Oc1ccc2ccccc2c1-c1sc(Nc2ccccc2)n[n+]1-c1ccc(F)cc1	1.7	10.9	-0.4	-1.0	6.3	1.4	nt	nt
COc1ccc(C(=O)NCCNc2nc3ccc(C)cc3cc2C#N)cc1	-7.0	8.1	-0.3	46.6*	0.0	-26.4	54.7*	42.0*
CC(C)(C)C(=O)C(C(c1ccccc1)N1CCOCC1)N1CCOCC1 (stereo unspecified)	nt	6.0	5.9	-1.4	nt	nt	nt	nt
O=C(COC(=O)c1cc(-c2cccs2)nc2ccccc12)NC1CCS(=O)(=O)C1 (stereo unspecified)	-11.3	14.7	-0.3	48.1*	0.8	-89.6	43.5*	29.2*
COc1ccc(-c2cc(C(=O)NCC3CCCO3)c3ccccc3n2)cc1 (stereo unspecified)	2.3	8.5	i	45.6*	1.7	-2.6	177.5*	172.7*
CC(Oc1ccccc1)C(=O)Nc1nnc(S(=O)(=O)N(C)c2ccccc2)s1 (stereo unspecified)	-5.3	13.9	-2.0	6.5	-0.1	1.3	nt	nt
SMILES	Rv3671c inh	GDH-TPI counter-1	Vc quorum ag	Mtb FBA inh	UGM FP inh	RecA splice inh	Mtb FBA confirm	GDH-TPI counter-2
CCOC(=O)CCCCCC(=O)Nc1ccc2c(c1)C(=O)N([C@H](C)CO)C[C@@H](C)[C@@H](CN(C)C(=O)CCC(F)(F)F)OCCCC[C@H](C)O2	nt	1.0	-1.1	-1.7	nt	nt	nt	nt
O=C(c1ccccc1)N1CCN(c2ccc(N3CCOCC3)nn2)CC1	8.9	0.7	i	31.6*	0.5	-9.0	28.0*	30.4*
OC[C@@H]1[C@@H](c2ccccc2)C(c2ccccc2)=NN1c1ccccc1	nt	3.1	0.9	49.4*	nt	nt	119.7*	90.5*
COc1ccc(S(=O)(=O)N2CCN(C(=O)c3cccs3)CC2)cc1	-4.0	-0.4	i	79.3*	1.1	1.6	+	172.3*
O=C(Nc1cccc2ccccc12)c1ccc2sc([C@H]3C[C@H](O)[C@@H](CO)O3)nc2c1	nt	-2.2	i	-3.0	nt	nt	nt	nt
Cc1cccc2c(=O)n3c(cc12)-c1[nH]c2ccccc2c1CC3	nt	8.6	-1.1	82.7*	nt	nt	168.1*	109.6*
Cc1ccc(-n2ncc3c(=O)n(CC(N)=O)cnc32)cc1C	-1.5	-4.1	-0.3	1.8	1.4	2.0	nt	nt
Cc1cc(N2CCN(C)CC2)nc2ccc(NC(=O)CCC3CCCC3)cc12	3.3	-4.1	i	5.2	-0.8	0.1	nt	nt
Cc1cnc(C(=O)OC(C)C(=O)Nc2ccc3c(c2)OCCO3)cn1 (stereo unspecified)	4.7	2.4	-0.1	0.9	-1.0	0.9	nt	nt
COc1cccc(CNC(=S)Nc2ccc3c(c2)c(=O)n(C)n3Cc2csc(C)n2)c1	nt	5.5	-0.4	18.0	nt	nt	nt	nt
Cc1cc(C)cc(-n2c(=O)c3ccccc3n(CC(=O)NCC3CCCO3)c2=O)c1 (stereo unspecified)	3.3	-4.4	-0.3	-4.2	-1.2	nt	nt	nt
CC(C)(C)NCc1cccn1-c1sc2c(c1C#N)CCCC2	-2.8	12.1	-0.2	75.9*	-2.3	1.2	65.8*	52.5*
CC(C)N(CCCNC(=O)C1CCC(CNS(=O)(=O)c2ccccc2)CC1)Cc1ccccc1 (stereo unspecified)	5.7	-0.7	-0.2	-1.4	-0.1	2.6	nt	nt
Cc1ccsc1C(=O)N1CCC1(C)C(=O)NCC(C)(C)C (stereo unspecified)	nt	5.5	-0.3	-1.4	nt	nt	nt	nt
COCc1nnc(NC(=O)c2ccccc2Oc2ccccc2)s1	5.7	7.6	i	73.0*	-0.6	2.2	158.4*	119.2*
CCN1CCSc2ccc(C(=O)NCc3cccc(F)c3)cc21	6.3	3.9	i	48.6*	-1.2	-10.0	+	162.2*

Screening results as filed in PubChem.
